A selection: hits, their analogues and other compounds. The true share with any hit is near 19%.
KB-3-1 tox: KB-3-1 parental cell cytotoxicity; KB-3-1 viability, CellTiter-Glo ATP luminescence, 72 h; Potency, µM (highest dose often 46.1 µM), hits mostly cytotoxic; hit rate 1.4% among 400,000; AID 1347075; note: nearly all actives have a fitted effect of over 60% in size
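Parental KB-3-1 adenocarcinoma cells in phenol-red-free DMEM with 10% FBS were pin-treated with compounds at several concentrations, incubated 72 h at 37 °C, and viability read by CellTiter-Glo luminescence; concentration-effect curves were fitted after normalization.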
HT1080 IDH1KD tx: HT-1080 IDH1 knockdown cell toxicity (counter line) | HT-1080 IDH1 knockdown viability, ATP luminescence, 48 h | Potency, µM (doses to about 46.1 µM), without a hit: top-dose activity, negative = toxicity, hits mostly cytotoxic | hit rate 2% among 360,000;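 note: 0% = DMSO wells and -100% = cell-free medium wells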
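Viability of IDH1-knockdown HT-1080 fibrosarcoma cells was assessed by CellTiter-Glo after 48 h at 37 °C with titrated compound; concentration-effect curves were classified by fit quality and response size.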
KB-V1 cytotox: kills drug-selected multidrug resistant KB-V1 cells | Potency, µM (highest dose often 46.1 µM), usual class: cytotoxic | KB-V1 MDR cells viability, CellTiter-Glo, 72 h | hit rate 3.4% among 400,000; note: nearly all actives have a fitted effect of over 60% in size
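qHTS viability screen in drug-selected KB-V1 MDR cells: 72 h compound treatment at 37 degrees C, ATP luminescence end point.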
TDP1 cell CPT: growth inhibition of DT40 Tdp1-/-;hTDP1 cells with camptothecin (screen for TDP1 inhibitors). chicken DT40 Tdp1-/-;hTDP1 cells + 20 nM CPT, ATP luminescence, 48 h. Potency, µM (top dose mostly 46.2 µM), for the others: top-dose activity change, negative = growth inhibition, most hits filed as inhibitors. hit rate 12% among 420,000. AID 686979; note: nearly all actives have a fitted effect of over 55% in size
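Chicken DT40 Tdp1-/- cells complemented with human TDP1, 400 cells/well, exposed to compounds plus 20 nM camptothecin for at least 48 h at 37 C; viability read as ATP content by CellTiter-Glo luminescence.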
HT1080-NT tox: kills 2HG-producing HT-1080-NT fibrosarcoma cells; HT-1080-NT fibrosarcoma viability, CellTiter-Glo ATP luminescence, 48 h; hit rate 1.6% among 360,000; Potency, µM (doses to about 46.1 µM), inactives show top-dose activity, negative = less viability, hits mostly cytotoxic;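 note: NT is the 2HG producing partner of a matched IDH1 knockdown line; 0% = DMSO-treated cells and -100% = media-only wells without cells; nearly all actives have a fitted effect of over 55% in size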
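750 cells/well, RPMI + 5% FBS; 2 h settle, compound pin-transfer, 48 h at 37 degrees C. CellTiter-Glo 10 min RT, luminescence. Normalized to DMSO and media-only wells.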
TDP1 cell noCPT: qHTS for Inhibitors of human tyrosyl-DNA phosphodiesterase 1 (TDP1): qHTS in cells in absence of CPT; DT40 Tdp1-/- hTDP1 cells, no CPT, ATP luminescence, 48 h; Potency, µM (highest dose often 46.2 µM), for inactives: at the highest dose activity change, negative = growth inhibition, hits mostly inhibitors; hit rate 15% among 420,000; AID 686978, 2013; note: nearly all actives have a fitted effect of over 55% in size
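Stably hTDP1-transfected Tdp1-null chicken DT40 cells were treated with library compounds minus camptothecin and grown for at least 48 hr at 37 °C, after which cellular ATP was quantified by luminescence.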
An asterisk follows results filed as active; i = inactive; u = inconclusive; x = not tested or not shown; [ ] = another dose, or the depositor's remark. Calls come from the whole dose curve; as a rule, active = well fitted curve in the direction sought with a large enough effect; inconclusive = small, poorly fitted or top-dose-only effect, or another doubt; inactive = no such curve, though single readings can be large; an effect the other way counts as inactive or inconclusive. Unless noted, % is set by controls: 0 for no effect and ±100 for the full control effect; potency is the fitted concentration of half-maximal effect.

SMILES	KB-3-1 tox	HT1080 IDH1KD tx	KB-V1 cytotox	TDP1 cell CPT	HT1080-NT tox	TDP1 cell noCPT
O=C(CN(CCc1ccccc1)S(=O)(=O)c1ccc(Cl)cc1)N/N=C/c1ccccc1C(=O)O	i	3%	i	-2%	2%	8%
COc1ccccc1NC(=O)NC1CC(=O)N(c2ccc3c(c2)OCCO3)C1 (configuration not stated)	u	-4%	i	-5%	-5%	u
Cc1ccc(-n2cc(CNCCc3ncc(C)[nH]3)c(-c3ccc(F)cc3)n2)cc1	u	21µM*	u	16µM*	16µM*	u
CCN(N=O)c1ccc(C=C2C=Cc3ccccc32)cc1	i	11%	21µM*	-5%	7%	-26%
COc1ccc(N2CCN(c3c(S(=O)(=O)c4ccccc4)cnc4ccc(OC)cc34)CC2)cc1	i	3%	i	23µM*	-4%	18µM*
Cc1ccc(NC(=O)c2ccc3oc(=O)c(S(=O)(=O)c4ccccc4)cc3c2)cc1C	i	x	i	-14%	x	-12%
O=C(NCc1ccc2c(c1)OCO2)c1ccc2c(c1)N(Cc1ccccc1F)C(=O)c1ccccc1S2=O (configuration not stated)	i	x	i	-34%	x	21µM*
CN(C)c1ccc(C(=O)Nc2c(C(=O)NC(C)(C)C)oc3ccccc23)cc1	i	x	i	u	x	u
O=C(O)c1ccc(S(=O)(=O)N(Cc2ccccc2)C2CCCCC2)cc1	i	-3%	i	-16%	-2%	2%
O=S(=O)(O)c1ccc2c(c1)C(C(Cl)(Cl)Cl)OC(C(Cl)(Cl)Cl)O2 (configuration not stated)	i	-5%	i	15%	-10%	4%
COc1cc(OC)cc(-c2c(C#Cc3ccsc3)c3cc(-c4ccc(CN5CCOCC5)cc4)ccc3n2C)c1	i	-5%	i	-28%	-1%	u
O=C(c1ccco1)N1CCN(C(c2ccccc2Cl)c2nnnn2Cc2cccs2)CC1 (configuration not stated)	u	-28%	i	u	-13%	26µM*
Cc1cc(C(=O)OCC(=O)N2CC(=O)Nc3ccccc32)c(C)n1-c1ccc(F)cc1	u	-4%	16µM*	-23%	-1%	u
COc1ccccc1CNC(=O)C1CCN(S(=O)(=O)c2ccc(N3CCCC3=O)cc2)CC1	i	0%	i	-29%	17%	u
CNc1nc(Nc2ccc(C)cc2C)c2sccc2n1	18µM*	u	15µM*	13µM*	u	16µM*
Cc1ccc(C)c(N2CCN(C(=O)c3cc4c(=O)n(Cc5cccs5)ccc4nc3C)CC2)c1	i	x	u	23µM*	x	21µM*
CCCN1C(=O)/C(=C2\SC(N3CCCCC3)=NC2=O)c2ccccc21	i	-29%	u	u	-17%	18µM*
COc1cccc(NC(=O)CCc2nc(-c3cc(OC)c(OC)c(OC)c3)no2)c1	i	x	i	18µM*	x	16µM*
COc1cccc(/C=C(\C#N)c2nc3ccc(C)cc3[nH]2)c1	u	x	u	18µM*	x	18µM*
Cc1ccc(C(=O)Nc2ccccc2N2CCOCC2)cc1S(=O)(=O)N1CCOCC1	i	0%	i	u	9%[9.24 µM]	-28%
O=C(N/N=C/c1cc2c3c(c1O)CCCN3CCC2)c1ccccc1O	4.1µM*	u	u	3.7µM*	u	4.6µM*
O=C(CN1C(=O)C2(SCC(=O)N2c2cccc(F)c2)c2ccccc21)NCc1ccccc1Cl (configuration not stated)	i	x	6.5µM*	u	x	21µM*
CCc1ccccc1N1CC(C(=O)N2Cc3ccccc3CC2C(N)=O)CC1=O (configuration not stated)	i	15%	i	-2%	5%	7%
CC(C)C[C@@H](CN1CCC[C@@H]1CN1C(=O)C(=O)NC[C@@H]1Cc1ccccc1)N1C[C@H](Cc2ccccc2)N(CC2CCCCCC2)C(=O)C1=O	u	9%	i	u	5%	u
CSCC[C@H](N)C(=O)N1CCC(C(=O)N[C@H](C)C(=O)NC(C)c2ccccc2)CC1 (some centres not stated)	i	3%	i	21%	1%	1%
SMILES	KB-3-1 tox	HT1080 IDH1KD tx	KB-V1 cytotox	TDP1 cell CPT	HT1080-NT tox	TDP1 cell noCPT
CC(=O)NC1CCCC1C#N (configuration not stated)	u	x	i	-3%	x	-6%
CCC(=O)N(CC(=O)Nc1sc(C)c(C)c1C(N)=O)Cc1ccc(F)cc1	i	8%	u	21µM*	6%	15µM*
Cc1ccccc1S(=O)(=O)NC1OC(=O)C(Cl)=C1Cl (configuration not stated)	i	-1%	i	21µM*	5%	u
Cc1cccn2c(=O)c3cc(C(N)=S)c(=N)n(CCCN4CCOCC4)c3nc12	i	-4%	i	u	-14%	u
O=C1N=C2N(CCN3CCCCC3)c3ccccc3N2/C1=C\c1ccc([N+](=O)[O-])s1	i	5%	i	9.2µM*	5%	u
COCCNC(=O)CCn1nc(-c2ccc(C)cc2)ccc1=O	i	0%	i	22%	10%	1%
Cc1cc(C)n(-c2ccc(C(=O)N3CCN(S(=O)(=O)c4ccc(C(C)C)cc4)CC3)cc2)n1	i	-2%	i	u	-6%	15µM*
O=C(CSc1nc2c(c(=O)n1-c1ccc(Cl)cc1)SCC2)NCc1ccco1	i	5%	i	-11%	7%	-29%
Cc1oc(-c2cccc(NC(=O)c3ccccn3)c2)nc1CNC(=O)C#Cc1ccccc1	x	x	x	u	x	23µM*
Cn1c(=O)c2c(-c3ccccc3)n(-c3ccccc3F)cc2n(C)c1=O	i	12%	i	15µM*	24%	13µM*
CCOC(=O)C1(CCCc2ccccc2)CCN(C(=O)C2=C(C)OCCO2)CC1	u	u	u	u	u	21µM*
COc1ccc(C(c2nnnn2C2CCCC2)N2CCN(c3ccccc3)CC2)cc1 (configuration not stated)	i	3%	u	u	-7%	u
Clc1ccc2c(c1)NC(c1ccncc1)=NC(c1cccs1)=N2	i	x	i	u	x	u
CCOC(=O)N1CCC(NC(=O)CS(=O)Cc2nc(-c3ccc(Cl)cc3)oc2C)CC1 (configuration not stated)	i	u	i	u	18µM*	15µM*
COc1ccc(NC(=O)c2nc(C)n(-c3ccc([N+](=O)[O-])cc3)n2)cc1	i	2%	i	6%	-1%	-12%
